According to a collection of fitness landscapes (doi:10.1126/science.1257360):
The full ranking holds about 140,000 sequences; the median of “enrichment ratio after two sorts for PhoP signalling” is about 0, and the highest 2% start at about 11. The sample holds the highest values, similar sequences and a random draw of the others, so the mix is not that of the screen.

B1: PhoQ; a variant is named by its letters at X, in order, P23837 (parent)
chain: MKKLLRLFFPLSLRVRFLLATAAVVLVLSLAYGMVALIGYSVSFDKTTFRLLRGESNLFYTLAKWENNKLHVELPENIDKQSPTMTLIYDENGQLLWAQRDVPWLMKMIQPDWLKSNGFHEIEADVNDTSLLLSGDHSIQQQLQEVREDDDDAEMTHSVAVNVYPATSRMPKLTIVVVDTIPVELKSSYMVWSWFIYVLSANLLLVIPLLWVAAWWSLRPIEALAKEVRELEEHNRELLNPATTRELTSLVRNLNRLLKSERERYDKYRTTLTDLTHSLKTPLXXLQXXLRSLRSEKMSVSDAEPVMLEQISRISQQIGYYLHRASMRGGTLLSRELHPVAPLLDNLTSALNKVYQRKGVNISLDISPEISFVGEQNDFVEVMGNVLDNACKYCLEFVEISARQTDEHLYIVVEDDGPGIPLSKREVIFDRGQRVDTLRPGQGVGLAVAREITEQYEGKIVAGESMLGGARMEVIFGRQHSAPKDE

Variants of: B1
Experiment: enrichment ratio after two sorts for PhoP signalling (ratio (wild type AVST 3.29)); higher = more functional
Conditions: with PhoP (E. coli)

| Variant | enrichment ratio |
| --- | --- |
| FYPG | ≤ 0.25 |
| EFYK | ≤ 0.25 |
| IDSN | ≤ 0.25 |
| AILV | 5.12 |
| MKLV | 9.89 |
| AKLV | 16.2 |
| VYLV | ≤ 0.25 |
| ANLV | 14.1 |
| VFLV | ≤ 0.25 |
| AYLV | 3.08 |
| KCLV | ≤ 0.25 |
| GCLV | 14.5 |
| VCLV | 13 |
| QCLV | 1.13 |
| AHLV | 1.12 |
| RCEW | ≤ 0.25 |
| VEQN | ≤ 0.25 |
| PFRI | ≤ 0.25 |
| SNAR | ≤ 0.25 |
| LYVG | ≤ 0.25 |
| WLGW | ≤ 0.25 |
| IFLV | ≤ 0.25 |
| IILV | 1.58 |
| ICLV | 18.8 |

| Variant | enrichment ratio |
| --- | --- |
| KKLV | ≤ 0.25 |
| SRLV | 0.905 |
| TPLV | ≤ 0.25 |
| KALV | ≤ 0.25 |
| SNLV | 15.8 |
| YALV | 11.1 |
| HKLV | 0.341 |
| AALV | 12.9 |
| TKLV | 23.3 |
| EKVF | ≤ 0.25 |
| HDKH | ≤ 0.25 |
| VLRH | ≤ 0.25 |
| RKNR | ≤ 0.25 |
| SYSF | ≤ 0.25 |
| DGQH | ≤ 0.25 |
| YPAE | ≤ 0.25 |
| NFWK | ≤ 0.25 |
| MMNV | ≤ 0.25 |
| GSHK | ≤ 0.25 |
| GNLV | 11.9 |
| WILV | ≤ 0.25 |
| LNLV | ≤ 0.25 |
| IALV | 13.1 |
| IPLV | ≤ 0.25 |

| Variant | enrichment ratio |
| --- | --- |
| NALV | ≤ 0.25 |
| GSLV | 17.9 |
| GILV | 10.9 |
| QWMF | ≤ 0.25 |
| VRHG | ≤ 0.25 |
| GYNH | ≤ 0.25 |
| TDKY | ≤ 0.25 |
| TGYH | 1.03 |
| IQEV | ≤ 0.25 |
| PSYQ | 1.11 |
| VLVW | ≤ 0.25 |
| PWHD | ≤ 0.25 |
| AWHD | 24.7 |
| LWHD | ≤ 0.25 |
| ACNH | ≤ 0.25 |
| ACTH | 2.87 |
| AMWI | ≤ 0.25 |
| ACGH | 13.6 |
| AITS | 9.53 |
| NMVW | ≤ 0.25 |
| AMTS | 13.9 |
| AMVW | 11.8 |
| SCPW | ≤ 0.25 |
| KEAN | ≤ 0.25 |

| Variant | enrichment ratio |
| --- | --- |
| YKMT | 0.253 |
| GVMF | 2.88 |
| MYDC | ≤ 0.25 |
| VHEE | ≤ 0.25 |
| MGNK | ≤ 0.25 |
| EGFI | ≤ 0.25 |
| EGVD | ≤ 0.25 |
| QFHL | ≤ 0.25 |
| WTPV | ≤ 0.25 |
| FCGM | ≤ 0.25 |
| WFML | ≤ 0.25 |
| GWCM | ≤ 0.25 |
| QTWG | ≤ 0.25 |
| AIFC | ≤ 0.25 |
| AMYD | ≤ 0.25 |
| AMGD | 11.5 |
| KKTC | ≤ 0.25 |
| AMGH | 51 |
| AMTD | ≤ 0.25 |
| AITC | 19 |
| KKTI | ≤ 0.25 |
| AKTD | ≤ 0.25 |
| AKTI | 23.6 |
| AMTH | 0.411 |

| Variant | enrichment ratio |
| --- | --- |
| AIGH | 2.15 |
| DKAP | ≤ 0.25 |
| KDMR | ≤ 0.25 |
| TRNK | ≤ 0.25 |
| HVKY | ≤ 0.25 |
| PFRW | ≤ 0.25 |
| KMGT | ≤ 0.25 |
| QKFN | ≤ 0.25 |
| RPYD | ≤ 0.25 |
| AKTK | ≤ 0.25 |
| AMVA | ≤ 0.25 |
| AMIM | 29.3 |
| AITI | 10.7 |
| AKTC | 30.2 |
| AMVQ | 13.1 |
| AMWM | ≤ 0.25 |
| AKFC | ≤ 0.25 |
| NMVQ | ≤ 0.25 |
| AMTI | 11.6 |
| NMTI | ≤ 0.25 |
| AMPM | ≤ 0.25 |
| DMSC | ≤ 0.25 |
| KPPG | ≤ 0.25 |
| MFQM | ≤ 0.25 |

| Variant | enrichment ratio |
| --- | --- |
| IEMM | ≤ 0.25 |
| MKCV | ≤ 0.25 |
| WYPM | ≤ 0.25 |
| IISF | ≤ 0.25 |
| KMPW | ≤ 0.25 |
| LYRY | ≤ 0.25 |
| PGVK | ≤ 0.25 |
| AMAQ | 12.1 |
| AMFC | ≤ 0.25 |
| AHGQ | ≤ 0.25 |
| AMTC | 20.7 |
| NMAQ | ≤ 0.25 |
| AMNK | ≤ 0.25 |
| AMGQ | 13.7 |
| AKAQ | 7.28 |
| NMGQ | ≤ 0.25 |
| HQSV | ≤ 0.25 |
| LFRC | ≤ 0.25 |
| PWKY | ≤ 0.25 |
| DPKV | ≤ 0.25 |
| TIQF | 9.01 |
| TGIN | ≤ 0.25 |
| SCIN | 0.637 |
| SRIN | ≤ 0.25 |

| Variant | enrichment ratio |
| --- | --- |
| SAIN | 11.8 |
| KAIN | ≤ 0.25 |
| SGIN | 11.4 |
| SQIN | 12.8 |
| NAIN | ≤ 0.25 |
| EQIN | ≤ 0.25 |
| VAML | 7.99 |
| KNIR | ≤ 0.25 |
| SWRM | ≤ 0.25 |
| TMWP | ≤ 0.25 |
| SLWP | ≤ 0.25 |
| DKCH | ≤ 0.25 |
| VWNG | ≤ 0.25 |
| ADSY | ≤ 0.25 |
| RGSY | ≤ 0.25 |
| AKSY | 2.91 |
| AGSY | 14.7 |
| GGSY | ≤ 0.25 |
| AISY | 5.51 |
| AQSY | 12.7 |
| TGSY | 15.9 |
| AHSY | ≤ 0.25 |
| DTDV | ≤ 0.25 |
| WMKH | ≤ 0.25 |

| Variant | enrichment ratio |
| --- | --- |
| MNKP | ≤ 0.25 |
| RIYR | ≤ 0.25 |
| FFTK | ≤ 0.25 |
| WFGI | ≤ 0.25 |
| HTNW | ≤ 0.25 |
| KLTI | ≤ 0.25 |
| MSHF | 2.07 |
| KAGV | ≤ 0.25 |
| MRHV | ≤ 0.25 |
| MSGV | 13.8 |
| KSGV | ≤ 0.25 |
| MSHV | 17.4 |
| SEQA | ≤ 0.25 |
| GVVG | ≤ 0.25 |
| LEYW | ≤ 0.25 |
| RSAR | ≤ 0.25 |
| EASM | ≤ 0.25 |
| TSLQ | 16.4 |
| WILQ | ≤ 0.25 |
| FQLQ | 17.7 |
| FIMQ | ≤ 0.25 |
| NSLQ | 0.291 |
| FPLQ | ≤ 0.25 |
| FDLQ | ≤ 0.25 |

| Variant | enrichment ratio |
| --- | --- |
| MPLQ | ≤ 0.25 |
| MALQ | 13.1 |
| FILQ | 11.5 |
| FALQ | 7.48 |
| FITA | ≤ 0.25 |
| TPCV | ≤ 0.25 |
| HIPN | ≤ 0.25 |
| WRHY | ≤ 0.25 |
| GDYV | ≤ 0.25 |
| LQVN | ≤ 0.25 |
| DQMY | ≤ 0.25 |
| VHFI | ≤ 0.25 |
| FDRQ | ≤ 0.25 |
| LRHY | ≤ 0.25 |
| KSLQ | ≤ 0.25 |
| FSLQ | 11.8 |
| FCLQ | 6.86 |
| LNSK | ≤ 0.25 |
| TCWM | ≤ 0.25 |
| TCYA | 1.75 |
| TCYM | 12.1 |
| VECM | 0.698 |
| TCIM | 0.447 |
| FCTM | ≤ 0.25 |

| Variant | enrichment ratio |
| --- | --- |
| TCTM | 21.1 |
| TCCM | 20 |
| TCGM | 15.3 |
| TCNM | 1.24 |
| QECM | ≤ 0.25 |
| TCYN | 3.25 |
| IMKY | ≤ 0.25 |
| VMEY | ≤ 0.25 |
| TYKQ | ≤ 0.25 |
| IGCI | ≤ 0.25 |
| THAC | 6.19 |
| SQFC | ≤ 0.25 |
| WRVD | ≤ 0.25 |
| ISHC | ≤ 0.25 |
| YTMN | ≤ 0.25 |
| EMDR | ≤ 0.25 |
| DSWL | ≤ 0.25 |
| RECW | ≤ 0.25 |
| FMGG | ≤ 0.25 |
| EQVK | ≤ 0.25 |
| TCKQ | ≤ 0.25 |
| VECK | ≤ 0.25 |
| VECQ | 8.23 |
| TCCQ | 12.5 |

| Variant | enrichment ratio |
| --- | --- |
| TCCI | 7.17 |
| TCCK | 21.6 |
| TDEN | ≤ 0.25 |
| QTMG | ≤ 0.25 |
| DPLR | ≤ 0.25 |
| SCTD | ≤ 0.25 |
| SCTK | 7.2 |
| SCTC | 7.94 |
| SCTS | 14.9 |
| SCTH | 9.21 |
| SCTA | 12.7 |
| LRRQ | ≤ 0.25 |
| NIGG | ≤ 0.25 |
| LVAY | ≤ 0.25 |
| HFFS | ≤ 0.25 |
| PHFW | ≤ 0.25 |
| MCAF | 32.1 |
| MKAF | ≤ 0.25 |
| KMAF | ≤ 0.25 |
| MSAF | 3.4 |
| MAAF | ≤ 0.25 |
| KCAF | ≤ 0.25 |
| WIAF | ≤ 0.25 |
| MIAF | 14 |

| Variant | enrichment ratio |
| --- | --- |
| MMAF | 13 |
| SCAF | 16.3 |
| STAF | 7.65 |
| SRAF | ≤ 0.25 |
| LHIP | ≤ 0.25 |
| RPYE | ≤ 0.25 |
| AWSD | ≤ 0.25 |
| WEIC | ≤ 0.25 |
| FTRG | ≤ 0.25 |
| AQMD | ≤ 0.25 |
| LIFC | ≤ 0.25 |
| PKNW | ≤ 0.25 |
| FRIG | ≤ 0.25 |
| LEYC | 4.32 |
| WRGG | ≤ 0.25 |
| TYCA | 12.1 |
| TYCI | ≤ 0.25 |
| TYHG | ≤ 0.25 |
| TYCE | ≤ 0.25 |
| TYMG | 14.3 |
| TYVG | 0.756 |
| FWCS | 1.37 |
| HQAE | ≤ 0.25 |
| APEP | ≤ 0.25 |

| Variant | enrichment ratio |
| --- | --- |
| AHCL | 9.7 |
| ACCI | 26.9 |
| KCCY | ≤ 0.25 |
| ACFH | ≤ 0.25 |
| ACCA | 7.21 |
| ACCK | 12.8 |
| KCCC | ≤ 0.25 |
| ACCY | 19.6 |
| ACCC | 34.1 |
| ACCS | 2.23 |
| VCCY | ≤ 0.25 |
| YDTQ | ≤ 0.25 |
| GRPL | ≤ 0.25 |
| KEDR | ≤ 0.25 |
| FEMC | 10.8 |
| IQYT | ≤ 0.25 |
| DHLG | ≤ 0.25 |
| NLYQ | ≤ 0.25 |
